“And” between values parts separate entries of the source, which are not always exact repeats. Identical values can stand only once. The source holds several records for some structures; these can differ, active in one and inactive in another. The source made the active and inactive calls. The calls were made as follows: active = hit-call score of the fitted dose curve at least 0.9, where 1 is the maximum; inactive = score below 0.9.
What was measured:
[1] = ATG_M_61_CIS: Attagene CIS-FACTORIAL HepG2 Assay for M61 Transcription Factor (Internal Marker) (AID 2282937); conditions: HepG2 Attagene CIS-FACTORIAL M61 internal marker reporter; actives raise or lower the signal
Method in brief: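 Fluorescence from labelled cDNA fragments, separated by capillary electrophoresis, quantifies reporter induction. HepG2 cells bearing transiently transfected cis-promoter MRTUs were incubated with test chemical for 24 h; DMSO defined baseline for gain/loss fitting.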

[2] = ATG_EGR_CIS: Attagene CIS-FACTORIAL HepG2 Assay for human Early Growth Response 1 (EGR1) (AID 2282938); conditions: HepG2 Attagene CIS-FACTORIAL EGR reporter mRNA; actives raise or lower the signal
Method in brief: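 Cell-based multiplex transcription assay: HepG2 carrying transfected cis-element reporter units, 24 h chemical treatment. Fluorescence from capillary electrophoresis of RT-PCR products gives mRNA levels; fitting is bidirectional relative to DMSO.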

[3] = ATG_Ets_CIS: Attagene CIS-FACTORIAL HepG2 Assay for human Erythroblast Transformation Specific (ETS) (AID 2282941); conditions: HepG2 ETS cis-reporter transcription, actives raise or lower the signal
Method in brief: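 After transient cis-reporter transfection, HepG2 cells receive test chemical for 24 h. Reporter mRNA levels, measured by RT-PCR and capillary electrophoresis fluorescence, are analysed bidirectionally relative to the DMSO baseline.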

[4] = ATG_FoxO_CIS: Attagene CIS-FACTORIAL HepG2 Assay for human Forkhead box O (FoxO) (AID 2282943); conditions: HepG2 Attagene cis-reporter, FoxO element, mRNA; actives raise or lower the signal
Method in brief: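 Read-out: fluorescence of 6-FAM-labelled reporter cDNA fragments resolved by capillary electrophoresis. Transiently transfected HepG2 cells were dosed for 24 h; activity fitted in both directions relative to DMSO controls.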

[5] = ATG_GATA_CIS: Attagene CIS-FACTORIAL HepG2 Assay for human GATA Binding Protein (AID 2282944); conditions: HepG2 GATA cis-element reporter, Attagene multiplex mRNA; actives raise or lower the signal
Method in brief: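 After transfecting HepG2 cells with multiple cis-regulated reporter units, chemicals are dosed for 24 h; isolated RNA undergoes RT-PCR and fluorescent labeling before capillary electrophoresis, with activity expressed against DMSO.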

[6] = ATG_M_32_CIS: Attagene CIS-FACTORIAL HepG2 Assay for M32 Transcription Factor (Internal Marker) (AID 2282949); conditions: HepG2 Attagene cis-factorial M32 reporter, mRNA; actives raise or lower the signal;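 also: background control marker of the multiplexed CIS panel rather than a real target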
Method in brief: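 Fluorescent capillary electrophoresis peaks of HpaI-digested, FAM-labelled RT-PCR reporter products give the signal. Source: transiently transfected human liver HepG2 cells, 24 h after chemical dosing; bidirectional fitting against DMSO.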

[7] = ATG_M_06_CIS: Attagene CIS-FACTORIAL HepG2 Assay for M06 Transcription Factor (Internal Marker) (AID 2282950); conditions: HepG2 Attagene CIS-FACTORIAL M06 internal marker reporter; actives raise or lower the signal
Method in brief: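 HepG2 liver cells, 24 h exposure. Reporter transcripts from transfected cis-element constructs quantified by RT-PCR/capillary electrophoresis fluorescence. Bidirectional curve fit against DMSO.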

[8] = ATG_MRE_CIS: Attagene CIS-FACTORIAL HepG2 Assay for human Metal Responsive Element (MRE) (AID 2282954); conditions: HepG2 MRE cis-reporter transcription, Attagene multiplex; actives raise or lower the signal
Method in brief: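 HepG2 cells transiently transfected with cis-element-driven reporter units; mRNA measured 24 h after dosing. Reporter transcripts quantified by RT-PCR, FAM labelling, HpaI digestion and capillary electrophoresis; bidirectional fit versus DMSO.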

[9] = molecular target: Paired box protein Pax-6 (Homo sapiens) (UniProt P26367); assay: ATG_Pax6_CIS: Attagene CIS-FACTORIAL HepG2 Assay for human Paired Box 6 (PAX6) (AID 2282956); conditions: HepG2 CIS-FACTORIAL PAX6 reporter transcription, RNA readout; actives raise or lower the signal
Method in brief: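 After twenty-four hours of chemical exposure, transfected HepG2 cells are harvested for RNA. Cis-promoter reporter transcripts are amplified, fluorescently labelled and sized by capillary electrophoresis, with gain and loss of signal scored against DMSO.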

[10] = ATG_PXRE_CIS: Attagene CIS-FACTORIAL HepG2 Assay for human Pregnane X Receptor Element (PXRE) (AID 2282957); conditions: HepG2 Attagene CIS-FACTORIAL PXRE reporter, mRNA; actives raise or lower the signal
Method in brief: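 HepG2 cells transiently transfected with cis-regulated multiple reporter transcription units; endogenous factor activity measured as reporter mRNA 24 h after dosing. RT-PCR, fluorescent primer extension, HpaI digestion, capillary electrophoresis; bidirectional fit versus DMSO baseline.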

[11] = molecular target: Transcription factor Sp1 (Homo sapiens) (UniProt P08047); assay: ATG_Sp1_CIS: Attagene CIS-FACTORIAL HepG2 Assay for human Specificity Protein 1 (Sp1) (AID 2282961); conditions: HepG2 Sp1 cis-reporter transcription, actives raise or lower the signal
Method in brief: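 Sp1-driven reporter mRNA, read as capillary electrophoresis fluorescence after RT-PCR, in transiently transfected HepG2 cells dosed for 24 h; signal change in either direction relative to DMSO.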

[12] = ATG_SREBP_CIS: Attagene CIS-FACTORIAL HepG2 Assay for human Sterol Regulatory Element Binding (SREBP) (AID 2282962); conditions: HepG2 Attagene cis-factorial SREBP reporter, mRNA; actives raise or lower the signal
Method in brief: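 Twenty-four hours after chemical dosing of transfected HepG2 cultures, reporter RNA was converted to cDNA, amplified, end-labelled with 6-FAM and resolved by capillary electrophoresis. Responses were fitted relative to DMSO.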

[13] = molecular target: Signal transducer and activator of transcription 3 (Homo sapiens) (UniProt P40763); assay: ATG_STAT3_CIS: Attagene CIS-FACTORIAL HepG2 Assay for human Signal Transducer and Activator of Transcription 3 (STAT3) (AID 2282963); conditions: HepG2, Attagene cis-factorial STAT3 reporter transcription; actives raise or lower the signal
Method in brief: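 HepG2 cells transiently transfected with multiple cis-element-driven reporter units report endogenous transcription factor activity. After 24 h compound exposure, reporter mRNA is measured by RT-PCR, 6-FAM labelling, HpaI digestion and capillary electrophoresis. Fitted bidirectionally versus DMSO.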

[14] = ATG_TAL_CIS: Attagene CIS-FACTORIAL HepG2 Assay for human TAL Basal Promoter (AID 2282966); conditions: HepG2 Attagene cis-factorial TAL promoter reporter; actives raise or lower the signal;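 also: background control endpoint measuring basal TAL promoter reporter mRNA not a specific factor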
Method in brief: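 HepG2 cells were transiently transfected with promoter-driven multiplexed reporter units and dosed for 24 h. Reporter mRNA was measured by RT-PCR with capillary electrophoresis fluorescence; bidirectional fits used DMSO as baseline, serving as a background control.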

[15] = ATG_TGFb_CIS: Attagene CIS-FACTORIAL HepG2 Assay for human Transforming Growth Factor (TGF) (AID 2282967); conditions: HepG2 Attagene CIS TGFb reporter, mRNA transcription; actives raise or lower the signal
Method in brief: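 Bidirectional fitting relative to DMSO gave the endpoint. Underlying data: reporter mRNA from HepG2 cells carrying transiently transfected cis-regulated reporter constructs, harvested 24 h after dosing and analyzed by RT-PCR and capillary electrophoresis.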

[16] = molecular target: Myc proto-oncogene protein (Homo sapiens) (UniProt P01106); assay: ATG_Myc_CIS: Attagene CIS-FACTORIAL HepG2 Assay for human Myelocytomatosis (Myc) Proto-Oncogene Transcription Factor (AID 2282990); conditions: HepG2, Attagene cis-reporter transcription factor activity; actives raise or lower the signal
Method in brief: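 Read-out: fluorescent reporter mRNA fragments resolved by capillary electrophoresis after RT-PCR. Human HepG2 liver cells carried transfected cis-element reporter units and were dosed for 24 h. Gain or loss of signal fitted relative to DMSO baseline.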

[17] = read-out: Urokinase-type plasminogen activator receptor (uPAR), PLAUR (gene 5329); assay: BSK_4H_uPAR: BioMAP Diversity Plus: 4H Assay for Urokinase-type plasminogen activator receptor (uPAR) Biomarker Activity (AID 2283030); conditions: primary human endothelial cells (HUVEC); actives raise or lower the signal
Method in brief: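 Primary human umbilical vein endothelial cells were exposed to chemical for 24 h before cell-surface uPAR was quantified by ELISA. Activity was fitted bidirectionally against the DMSO negative control baseline.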

[18] = read-out: Monokine induced gamma interferon (MIG), CXCL9 (gene 4283); assay: BSK_CASM3C_MIG: BioMAP Diversity Plus: CASM3C Assay for Monokine induced gamma interferon (MIG) Biomarker Activity (AID 2283048); conditions: primary human coronary artery smooth muscle cells; actives raise or lower the signal;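 also: MIG protein level measured by ELISA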
[19] = read-out: serum amyloid A (SAA), SAA1 (gene 6288); assay: BSK_CASM3C_SAA: BioMAP Diversity Plus: CASM3C Assay for serum amyloid A (SAA) Biomarker Activity (AID 2283049); conditions: primary human coronary artery smooth muscle cells; actives raise or lower the signal;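 also: SAA protein level quantified by ELISA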
[20] = read-out: Thrombomodulin, THBD (gene 7056); assay: BSK_CASM3C_Thrombomodulin: BioMAP Diversity Plus: CASM3C Assay for Thrombomodulin Biomarker Activity (AID 2283051); conditions: primary human coronary artery smooth muscle cells; actives raise or lower the signal;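 also: thrombomodulin protein level measured by ELISA 24 h after dosing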

Measured: AC50

Sequence of Signal transducer and activator of transcription 3 (Homo sapiens) (P40763 whole entry, looked up): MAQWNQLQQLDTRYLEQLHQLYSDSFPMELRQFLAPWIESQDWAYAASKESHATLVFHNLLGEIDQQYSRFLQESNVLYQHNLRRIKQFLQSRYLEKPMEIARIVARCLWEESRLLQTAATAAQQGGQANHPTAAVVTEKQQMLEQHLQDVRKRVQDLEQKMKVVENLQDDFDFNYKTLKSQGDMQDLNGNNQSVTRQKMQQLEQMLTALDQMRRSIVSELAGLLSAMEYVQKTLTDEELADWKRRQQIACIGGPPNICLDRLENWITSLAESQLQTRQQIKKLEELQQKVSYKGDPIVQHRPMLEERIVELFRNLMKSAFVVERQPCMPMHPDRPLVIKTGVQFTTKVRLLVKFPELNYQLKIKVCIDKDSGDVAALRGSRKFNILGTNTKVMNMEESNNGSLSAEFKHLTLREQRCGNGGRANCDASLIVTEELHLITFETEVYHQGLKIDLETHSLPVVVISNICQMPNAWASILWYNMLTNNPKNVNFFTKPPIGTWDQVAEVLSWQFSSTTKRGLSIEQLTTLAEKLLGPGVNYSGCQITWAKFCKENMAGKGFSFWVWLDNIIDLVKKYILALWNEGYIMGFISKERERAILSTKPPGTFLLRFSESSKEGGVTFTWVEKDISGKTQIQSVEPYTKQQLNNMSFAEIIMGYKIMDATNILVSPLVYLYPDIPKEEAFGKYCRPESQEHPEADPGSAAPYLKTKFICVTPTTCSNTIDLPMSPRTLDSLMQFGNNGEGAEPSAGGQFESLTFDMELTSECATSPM
Sequence of Paired box protein Pax-6 (Homo sapiens) (P26367 whole entry, looked up): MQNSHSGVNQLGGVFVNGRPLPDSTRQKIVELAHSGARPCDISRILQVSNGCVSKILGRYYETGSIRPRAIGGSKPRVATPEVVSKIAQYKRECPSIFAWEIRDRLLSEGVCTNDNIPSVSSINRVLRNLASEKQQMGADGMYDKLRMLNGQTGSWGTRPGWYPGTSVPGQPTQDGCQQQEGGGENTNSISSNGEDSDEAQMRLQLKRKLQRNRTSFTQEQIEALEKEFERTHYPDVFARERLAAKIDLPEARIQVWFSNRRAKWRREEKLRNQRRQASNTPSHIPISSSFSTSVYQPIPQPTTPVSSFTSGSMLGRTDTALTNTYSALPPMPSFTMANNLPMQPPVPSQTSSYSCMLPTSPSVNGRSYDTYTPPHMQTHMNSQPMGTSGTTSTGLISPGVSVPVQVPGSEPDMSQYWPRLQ
Sequence of Transcription factor Sp1 (Homo sapiens) (P08047 whole entry, looked up): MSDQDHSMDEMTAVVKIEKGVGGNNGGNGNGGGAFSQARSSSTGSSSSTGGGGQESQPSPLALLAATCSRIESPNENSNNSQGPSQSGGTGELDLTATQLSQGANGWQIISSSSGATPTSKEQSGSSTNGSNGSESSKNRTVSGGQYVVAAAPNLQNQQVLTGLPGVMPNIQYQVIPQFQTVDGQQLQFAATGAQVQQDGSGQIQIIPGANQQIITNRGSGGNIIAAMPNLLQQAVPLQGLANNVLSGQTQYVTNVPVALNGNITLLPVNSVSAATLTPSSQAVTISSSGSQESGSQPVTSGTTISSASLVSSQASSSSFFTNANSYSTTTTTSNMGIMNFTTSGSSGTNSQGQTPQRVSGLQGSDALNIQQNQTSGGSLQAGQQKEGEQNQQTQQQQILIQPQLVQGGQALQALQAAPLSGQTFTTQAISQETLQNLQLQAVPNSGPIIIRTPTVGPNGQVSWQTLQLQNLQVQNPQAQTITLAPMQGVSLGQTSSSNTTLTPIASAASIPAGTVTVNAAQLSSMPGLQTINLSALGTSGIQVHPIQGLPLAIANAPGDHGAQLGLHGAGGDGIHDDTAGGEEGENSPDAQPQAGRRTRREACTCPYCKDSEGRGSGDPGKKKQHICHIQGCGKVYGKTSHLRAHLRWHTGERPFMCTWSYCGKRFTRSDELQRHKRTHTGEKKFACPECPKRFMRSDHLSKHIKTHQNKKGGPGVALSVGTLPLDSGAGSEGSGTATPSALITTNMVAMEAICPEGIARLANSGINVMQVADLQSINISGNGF
Sequence of Myc proto-oncogene protein (Homo sapiens) (P01106 whole entry, looked up, the tested form may be a part): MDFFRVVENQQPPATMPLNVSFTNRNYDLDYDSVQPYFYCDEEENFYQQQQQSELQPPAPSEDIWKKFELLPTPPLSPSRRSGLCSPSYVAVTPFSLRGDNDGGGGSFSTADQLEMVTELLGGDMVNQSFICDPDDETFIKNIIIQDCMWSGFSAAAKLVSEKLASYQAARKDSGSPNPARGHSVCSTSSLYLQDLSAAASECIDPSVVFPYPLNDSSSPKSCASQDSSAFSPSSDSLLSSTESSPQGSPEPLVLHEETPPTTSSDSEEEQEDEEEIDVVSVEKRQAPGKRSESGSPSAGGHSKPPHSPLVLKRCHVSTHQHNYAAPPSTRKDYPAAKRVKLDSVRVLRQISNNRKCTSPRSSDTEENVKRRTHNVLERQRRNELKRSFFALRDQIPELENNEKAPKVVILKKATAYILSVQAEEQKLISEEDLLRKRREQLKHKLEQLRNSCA

C[Si](C)(C)O[Si](C)(C)O[Si](C)(C)C
not listed: [17] | [18] | [19] | [20]
inactive: all other assays above

COc1cc(CNC(=O)CCCC/C=C/C(C)C)ccc1O
inactive: [17] | [18] | [19] | [20]

CC[N+](CC)(CC(=O)Nc1c(C)cccc1C)Cc1ccccc1
active: [10] 32.4 µM
inactive: all other assays above

CCCN[C@H]1CCc2nc(N)sc2C1
not listed: [17] | [18] | [19] | [20]
inactive: all other assays above

COc1ccc2ccccc2c1
not listed: [17] | [18] | [19] | [20]
inactive: all other assays above

CCCCCC[C@@H](O)C/C=C\CCCCCCCC(=O)O
active: [4] 156 µM | [5] 165 µM | [8] 139 µM | [13] 160 µM | [15] 115 µM
not listed: [17] | [18] | [19] | [20]
inactive: all other assays above

O=[N+]([O-])c1cc(S(=O)(=O)Nc2ccccc2)ccc1Nc1ccccc1
inactive: [17] | [18] | [19]
active: [17] 33.5 µM | [20] 5.66 µM and 8.09 µM

CCCCCCCCCC/C=C/C1CC(=O)OC1=O (stereo not given)
active: [15] 100 µM
inactive: all other assays above

Oc1cccc2ccccc12
active: [10] 5.66 µM | [20] 5.22 µM
inactive: all other assays above

OC(C(F)(F)F)(C(F)(F)F)C(O)(C(F)(F)F)C(F)(F)F
active: [17] 12.7 µM and 15.4 µM | [18] 39.8 µM and 30 µM | [20] 30 µM
inactive: [19] | [20]

O=S(=O)(O)c1cccc2ccccc12
not listed: [17] | [18] | [19] | [20]
inactive: all other assays above

CCCCC(CC)COC(=O)C=Cc1ccc(OC)cc1 (stereo not given)
inactive: [17] | [18] | [19] | [20]
active: [18] 32.4 µM | [19] 32.3 µM

Cc1c(C(N)=O)cc([N+](=O)[O-])cc1[N+](=O)[O-]
inactive: [17] | [18] | [19] | [20]

CCCCCCOC(=O)CCCCCCCC(=O)OCCCCCC
active: [10] 71.6 µM
not listed: [17] | [18] | [19] | [20]
inactive: all other assays above

COc1ccccc1OCC(O)CO (stereo not given)
not listed: [17] | [18] | [19] | [20]
inactive: all other assays above

COc1ccc(C(=O)c2ccccc2O)c(O)c1
inactive: [17] | [19] | [20]
active: [17] 10.2 µM | [18] 20 µM and 16.1 µM

C1CN(CCOCCN2CCOCC2)CCO1
inactive: [17] | [18] | [19] | [20]
active: [18] 1.82 µM

Oc1ccc(Oc2ccccc2)cc1
active: [8] 79 µM | [10] 26.4 µM
not listed: [17] | [18] | [19] | [20]
inactive: all other assays above

CCC[Si](OC(C)=O)(OC(C)=O)OC(C)=O
inactive: [17] | [18] | [19] | [20]

CC(C)C1OCCN1CCOC(=O)NCCCCCCNC(=O)OCCN1CCOC1C(C)C (stereo not given)
inactive: [17] | [18] | [19] | [20]

COc1ccccc1Oc1c(NS(=O)(=O)c2ccc(C(C)(C)C)cc2)nc(-c2ncccn2)nc1OCCO
active: [19] 3.97 µM | [20] 7.25 µM
inactive: [17] | [18] | [19] | [20]

CCO[Si](OCC)(OCC)c1ccccc1
active: [10] 50.9 µM
not listed: [17] | [18] | [19] | [20]
inactive: all other assays above

CC(C)(C)NC(=O)[C@@H]1CN(Cc2cccnc2)CCN1C[C@@H](O)C[C@@H](Cc1ccccc1)C(=O)N[C@H]1c2ccccc2C[C@H]1O
active: [10] 19.6 µM
not listed: [17] | [18] | [19] | [20]
inactive: all other assays above

O=C(O)Cc1c[nH]c2ccccc12
active: [10] 35.4 µM
not listed: [17] | [18] | [19] | [20]
inactive: all other assays above

CC[N+](CC)(CC(=O)Nc1c(C)cccc1C)Cc1ccccc1 (tested in a mixture with another compound)
active: [10] 21.8 µM
inactive: all other assays above

C=C(C)C(=O)OCC1CCCO1 (stereo not given)
not listed: [17] | [18] | [19] | [20]
inactive: all other assays above
